GSIS activator: GLuc luminescence reporter in INS-1E cells, primary screen for activators of glucose-dependent secretion of insulin; INS-1E GLuc reporter insulin secretion, 2-3 h; activation, % at 16.6 µM; 370,000 tested, 0.61% active; AID 743287;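 active = lowest replicate activation of at least 40%, so every replicate reaches that level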;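 also: 0% = median of neutral control wells and 100% = median of IBMX positive control wells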
DYRK1A inh: Dyrk1A (rat) kinase inhibition; AID 504441; Q63470; 310,000 tested, 0.43% active; ADP-Glo luminescence, NFATc1 peptide; inhibition, % at 12.5 µM;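 also: plate controls were vehicle with enzyme for no effect and no enzyme for full effect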
miR-122 sensor: blocks miR-122 activity in Huh7 sensor cells | Huh7 miR-122 Renilla luciferase sensor, 48 h; neutral wells = 0, positive control = 100 | activation (reporter increase), % at 12.5 µM | 340,000 tested, 0.3% active;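 active = mean replicate activation score at least 90 and every replicate individually at or above 90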;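 also: higher luciferase means less miR-122 activity so hits act as miR-122 inhibitors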
Wnt bcat act: activates Wnt/beta-catenin signaling in a reporter cell assay; activator, plate reader; activation, % at 9.35 µM; 300,000 tested, 1.2% active; AID 743398; in the data active = activation above about 30%, passing the limit was not always enough;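 also: 0% = neutral control wells and 100% = positive control wells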
NSD2 HMT inh: blocks human histone methyltransferase NSD2; NSD2 peptide methylation, AlphaScreen, 120 min; 310,000 tested, 0.54% active; inhibition, % at 12.5 µM
MITF TRPM1 HTS: increases MITF-driven TRPM1 promoter luciferase signal; SK-MEL-5 TRPM1-promoter luciferase, 24 h; % of positive control, neutral wells = 0; activation, % at 12.5 µM; 300,000 tested, 0.75% active; AID 588334;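 active = mean activation of at least 80% with every replicate also reaching 80%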;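 also: 0% = neutral control wells and 100% = parthenolide positive control wells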
ADP-Glo artifact: ADP-Glo luciferase interference, Dyrk1A counter-screen. shares compounds with DYRK1A inh. ADP-Glo luciferase artifact assay, no Dyrk1A, luminescence. AC50, µM (titrated, usually from 12 µM), for inactives: at the top dose activity change, negative = inhibition. 1,300 tested, under 10 active. AID 588348;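 active = fitted half-maximal dose AC50 no more than ten times the top valid tested dose, with luminescence dropping as dose rises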
Numbers without * were called inactive; ? = inconclusive; . = no result given; [ ] = remark or other dose. Shown are actives, neighbours in structure and some others; about 2.4% of the full set was active somewhere. Rule as the data show it, unless noted: active = inhibition above about 50%; inactive = the rest.

SMILES	GSIS activator	DYRK1A inh	miR-122 sensor	Wnt bcat act	NSD2 HMT inh	MITF TRPM1 HTS	ADP-Glo artifact
C=CCc1ccc(OCCOc2ccc(/C=N/n3cnnc3)cc2OCC)c(OC)c1	61*	60*	-8	0	.	-38	10%
O=C(Nc1nc2c(s1)CCCC2)c1ccc(N2C(=O)CCC2=O)cc1	-5	67*	.	-1	2	37	8%
COc1ccc(C(=O)c2sc(Nc3ccccc3F)nc2N)cc1	17	61*	-8	?	1	.	8%
C[C@@H]1O[C@@H](OC[C@H]2O[C@@H](Oc3c(-c4ccc(O)c(O)c4)oc4cc(O)cc(O)c4c3=O)[C@H](O)[C@@H](O)[C@@H]2O)[C@H](O)[C@H](O)[C@H]1O	12	77*	10	1	.	-10	10%
CC(C)OCCCN(C)C1CCN(S(=O)(=O)c2ccc(-c3cc(C(F)(F)F)on3)s2)CC1	.	.	.	.	0	.	.
Cc1ccc(C(=O)NN2C(=O)C3C4c5ccccc5C(c5ccccc54)[C@@H]3C2=O)cc1 (some centres undefined)	-21	-4	-4	.	.	16	.
C=CCNC(=S)Nc1ccc2cn[nH]c2c1	40*	70*	.	2	1	-1	7%
c1csc(CNc2ncnc3ccc(-c4ccoc4)cc23)c1	14	74*	1	-11	.	5	10%
CN(C)C(=O)C[C@@H]1C[C@@H]2c3cc(NS(=O)(=O)c4ccccc4)ccc3O[C@@H]2[C@@H](CO)O1	3	.	-1[16.7 µM]	.	.	.	.
COc1ccc(CN(C)C[C@H]2Oc3ccc(NS(=O)(=O)c4cccs4)cc3CC(=O)N([C@H](C)CO)C[C@@H]2C)cc1	-1	.	.	.	.	.	.
O=C(C[C@H]1CC[C@@H](NC(=O)Nc2cc(F)ccc2F)[C@H](CO)O1)NCCCN1CCOCC1	3	.	.	.	.	.	.
COc1ccc(C(=O)Nc2nc3ccccc3[nH]2)cc1S(=O)(=O)N1CCOCC1	.	55*	-1	0	0	12	10%
CNC[C@@H]1Oc2ccc(NS(=O)(=O)c3cccs3)cc2C(=O)N([C@H](C)CO)C[C@@H]1C	4	.	-6[16.7 µM]	.	.	.	.
COc1ccc2c(COC(=O)c3n[nH]c4ccccc34)cc(=O)oc2c1	-2	-2	3	1	0	.	.
CCCC[n+]1ccc(-c2nc3ccc([N+](=O)[O-])cc3[nH]2)cc1	14	83*	.	9	33	7	12%
COc1ccccc1-c1nnc(SCC(=O)N2CCC(C)CC2)o1	.	-10	6	2	0	-13	.
COc1ccc2c(c1)C(=O)N1[C@H]3c4cc(C)ccc4OC[C@@H]3[C@H](c3ccccc3)[C@]1(C)C(=O)N2	-34	55*	-8	-7	.	-26	16%
COc1ccc(NC(=O)CSc2ccc(-c3sc(C)nc3C)nn2)cc1OC	15	-6	-3	-3	8	7	.
COc1ccc(-n2c(C)nc3cc(C(=O)NCc4ccc5c(c4)OCO5)ccc32)cc1	.	57*	6	-2	13	0	9%
c1cncc(-c2nc(NCc3ccco3)c3ccccc3n2)c1	.	53*	7	.	0	-10	10%
CC(C)=CCc1cc(-c2oc3cc(O)cc(O)c3c(=O)c2O)ccc1O	-23	63*	-2	-1	.	46	10%
CC(C)NS(=O)(=O)c1ccc(OCC(=O)N(C)Cc2ccccc2)cc1	.	83*	66	.	-10	14	5%
CCC(=O)N1CCN(c2ccnc3cc(Cl)ccc23)CC1	30	55*	.	-4	1	6	8%
COc1ccc(S(=O)(=O)N[C@@H]2CC[C@H](CC(=O)NCCc3ccncc3)O[C@@H]2CO)cc1	7	.	.	.	.	.	.
C(=N\NC1=Nc2cccc3cccc1c23)/c1ccccn1	14	53*	.	-6	0	4	9%
Cc1ccsc1/C=N/Nc1ncnc2nc[nH]c12	2	54*	.	15	-2	58	2%
c1cnc2ccc(-c3ccc4ncccc4c3)cc2c1	13	87*	.	17	1	37	9%
CC(C)C[C@H]1COCCS(=O)(=O)N1Cc1ccc(Cl)c(Cl)c1	-26	51*	-6	-3	.	1	8%
O=C1/C(=C\c2ccc(O)c(O)c2)SC(=S)N1Cc1ccccc1	-58	-2	-21	-4	31	-4	.
